The values below come from PubChem BioAssay.

Molecules are shown by their SMILES. The list shows a part of the results. Results filed as inconclusive are left out. The source made the active and inactive calls.

The target of assay [1] is Solute carrier family 12 member 5 (Homo sapiens) (UniProt Q9H2X9). As to the kind of experiment: retest of KCC2 transport modulators without sodium – cell-based, HEK293 KCC2, thallium flux, secondary assay, confirmation (AID 1713;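 active = thallium flux slope above the same plate's solvent-only control mean plus 3 SD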). The settings on record: FluoZin2 fluorescence, at 10 µM, stronger effect = higher value.
Sequence of Solute carrier family 12 member 5 (Homo sapiens) (Q9H2X9 whole entry, looked up): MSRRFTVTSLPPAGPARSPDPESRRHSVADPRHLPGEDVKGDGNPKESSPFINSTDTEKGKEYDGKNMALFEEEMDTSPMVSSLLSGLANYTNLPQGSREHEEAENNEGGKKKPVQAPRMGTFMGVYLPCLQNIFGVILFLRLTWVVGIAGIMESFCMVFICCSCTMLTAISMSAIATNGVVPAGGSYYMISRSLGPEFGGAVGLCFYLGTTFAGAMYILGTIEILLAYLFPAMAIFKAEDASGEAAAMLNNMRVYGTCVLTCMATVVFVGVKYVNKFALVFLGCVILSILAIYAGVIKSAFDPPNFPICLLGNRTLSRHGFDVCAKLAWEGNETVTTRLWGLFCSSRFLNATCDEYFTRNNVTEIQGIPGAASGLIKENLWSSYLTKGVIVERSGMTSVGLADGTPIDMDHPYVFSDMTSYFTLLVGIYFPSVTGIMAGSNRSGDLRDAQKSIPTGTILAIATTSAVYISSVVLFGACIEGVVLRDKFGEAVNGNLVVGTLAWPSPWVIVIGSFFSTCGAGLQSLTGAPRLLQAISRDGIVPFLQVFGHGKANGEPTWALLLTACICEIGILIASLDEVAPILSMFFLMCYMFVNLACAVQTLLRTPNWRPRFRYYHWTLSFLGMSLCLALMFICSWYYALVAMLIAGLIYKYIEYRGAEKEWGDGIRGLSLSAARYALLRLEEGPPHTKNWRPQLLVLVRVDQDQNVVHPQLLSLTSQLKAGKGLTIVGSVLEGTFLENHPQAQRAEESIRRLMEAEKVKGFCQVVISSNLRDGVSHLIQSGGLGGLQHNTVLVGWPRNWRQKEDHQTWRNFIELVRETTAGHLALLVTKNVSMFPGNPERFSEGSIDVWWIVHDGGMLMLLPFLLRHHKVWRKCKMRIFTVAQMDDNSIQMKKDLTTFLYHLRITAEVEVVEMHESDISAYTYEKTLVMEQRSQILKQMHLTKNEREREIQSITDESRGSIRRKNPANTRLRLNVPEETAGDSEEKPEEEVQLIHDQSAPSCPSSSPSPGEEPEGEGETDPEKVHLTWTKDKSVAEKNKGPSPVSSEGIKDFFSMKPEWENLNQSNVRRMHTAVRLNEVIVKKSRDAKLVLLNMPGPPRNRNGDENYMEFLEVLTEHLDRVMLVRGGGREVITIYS
A short description of a further assay: PubChem AID 1714.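 Also: raw slope of fluorescence over initial fluorescence between 10 and 20 s after thallium.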 The conditions noted are these: HEK293-KCC2 + bumetanide/ouabain, thallium flux FluoZin2; at 10 µM; stronger effect = higher value.
A short description of assay [2]: compound effects on native HEK Tl+ uptake – HEK cells, counterscreen 1, counter-screen for KCC2 modulator project, confirmation (AID 1716). The settings on record: HEK293 parental cells, thallium flux FluoZin2, ouabain; at 10 µM; baseline-ratio fluorescence slope, 10–20 s after thallium. In general terms: Counterscreens check selectivity or assay interference.
Assay [3] deals with Solute carrier family 12 member 5 (Homo sapiens) (UniProt Q9H2X9). As to the kind of experiment: modulation of KCC2 thallium flux in HEK cells – cell-based, ouabain, retest, confirmation (AID 1717;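 active = thallium flux slope beyond 3 SD from same-plate DMSO control mean in most replicates, usually higher, sometimes lower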;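 also: slope of initial-normalized fluorescence between seconds 10 and 20 after thallium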). The conditions noted are these: HEK293-KCC2, thallium flux FluoZin2 fluorescence, at 10 µM, bidirectional: low = inhibitor, high = activator.
The nature of assay [4]: native HEK Tl+ uptake effects, second counter-screen – HEK cells, counterscreen 2, counter-screen for KCC2 modulator project, confirmation (AID 1718;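 active = thallium flux slope above the same plate's solvent-control mean plus 3 SD in both duplicate wells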;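 also: run without ouabain in cells lacking the KCC2 cotransporter; slope of fluorescence scaled to its starting value between 10 and 20 s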). The conditions noted are these: HEK293 parental, thallium flux FluoZin-2 fluorescence slope; at 10 µM.
Assay [5] deals with Solute carrier family 12 member 5 (Homo sapiens) (UniProt Q9H2X9). As to the kind of experiment: retest of KCC2 transport modulation, ouabain-free – cell-based, HEK293 KCC2, thallium flux, FluoZin2, secondary assay 2, confirmation (AID 1715;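 active = thallium flux slope more than 3 SD above or below the plate's solvent-only control mean, mostly below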;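 also: raw slope with 0.1% DMSO as baseline and bumetanide as block control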). The settings on record: HEK293-KCC2, thallium flux FluoZin2 fluorescence; at 10 µM; actives lie on both sides; F/F0 rise rate, 10–20 s post-thallium.

A short description of assay [6]: inhibitors of TNFa-induced NFkB p65 translocation, primary screen, imaging, HUVEC, MLSMR starter and 10KST1 sets (AID 438;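 active = inhibition above 20% together with a positive visual image hit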;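 also: compound added about 3h40 before a 20 min TNFalpha stimulation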;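 as to inhibition: signal is the nuclear over cytoplasmic p65 intensity ratio per well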). The settings on record: HUVEC TNFa-induced p65 nuclear translocation; cell count: measured here: nuclei count (cytotoxicity indicator), at 2.08 µM; inhibition: at 2 µM, stronger effect = higher value, 0% TNFa-plus-vehicle, 100% no-TNFa wells.
The nature of assay [7]: reduction of polyQ htt aggregates in cells – imaging, exon1htt(103Q)mCFP cells, high-content imaging, primary screen (AID 483;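 active = visual image review flags a hit and inhibition of aggregation exceeds 20%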;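 also: compound exposure lasted 3 days before fixation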;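 as to nuclei count: percent of the per-plate median nuclei count of sample wells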). The conditions noted are these: exon1htt(103Q)mCFP cell line, aggregate imaging, at 2 µM; inhibition of aggregation: stronger effect = higher value; nuclei count: measured here: cell count, toxicity.
Assay [8] can be described thus: endothelial E-selectin expression blockers – imaging, HUVEC, immunofluorescence, MLSMR starter and 10KST1 sets, primary screen (AID 487;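 active = visually confirmed hit in the image check and inhibition above 20%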;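 as to inhibition: signal is fraction of cell area covered by stained E-selectin grains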;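 as to nuclei count: 100% = median nuclei count of all wells on the same plate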). The conditions noted are these: HUVEC TNFalpha-induced E-selectin immunofluorescence imaging, at 2 µM; inhibition: stronger effect = higher value; nuclei count: measured here: cell number, toxicity.
The nature of assay [9]: Primary imaging screen for DUSP6 inhibitors that restore phospho-Erk in transfected HeLa cells, chemical complementation (AID 609;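 active = compounds giving at least 50% inhibition in the cell-based MKP-3 phosphatase rescue imaging test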;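 as to inhibition: phospho-Erk level distribution per well compared with pooled transfected vehicle control wells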). The conditions noted are these: HeLa MKP-3 transfected, phospho-Erk imaging KS statistic, at 10 µM, cells stimulated with TPA for 15 min.
Assay [10] has as its target Dual specificity protein phosphatase 6 (Homo sapiens) (UniProt Q16828). The description is as above. The settings on record: HeLa MKP-3 transfected, phospho-Erk imaging KS statistic; at 10 µM; stronger effect = higher value; cells stimulated with TPA for 15 min.
Assay [11] deals with Voltage-gated potassium channel subunit beta-2 (Rattus norvegicus) (UniProt P62483). As to the kind of experiment: inhibitors of rat Kvbeta2 reductase activity – biochemical, NADPH fluorescence, primary screen (AID 622;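 active = fluorescence slope higher than the sample average by over 3 SD, cut at about -0.22 in these data, passing the limit was not always enough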;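 also: slope of raw intensity against log time taken from 70 to 1610 s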). The settings on record: recombinant KvBeta, 4-cyanobenzaldehyde reduction, at 10 µM, stronger effect = higher value.
Sequence of Voltage-gated potassium channel subunit beta-2 (Rattus norvegicus) (P62483 whole entry, looked up): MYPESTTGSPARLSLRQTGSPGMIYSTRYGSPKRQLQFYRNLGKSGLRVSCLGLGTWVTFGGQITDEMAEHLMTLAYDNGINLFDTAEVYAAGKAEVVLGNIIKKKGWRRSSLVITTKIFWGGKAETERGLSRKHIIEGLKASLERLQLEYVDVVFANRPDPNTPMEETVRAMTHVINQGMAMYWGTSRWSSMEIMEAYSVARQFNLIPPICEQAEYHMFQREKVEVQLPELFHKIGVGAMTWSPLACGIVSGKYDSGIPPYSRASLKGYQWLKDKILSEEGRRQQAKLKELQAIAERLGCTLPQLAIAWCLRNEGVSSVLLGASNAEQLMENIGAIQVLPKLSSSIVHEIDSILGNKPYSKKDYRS
Assay [12] shares this target. As to the kind of experiment: enhancers of rat Kvbeta2 NADPH turnover – biochemical, NADPH fluorescence, primary screen (AID 623;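 active = NADPH fluorescence slope more negative than the mean of all samples by about 3 SD, 99.7% confidence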;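 also: fluorescence intensity change per second fitted from 20 to 320 s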). The conditions noted are these: Recombinant KvBeta, NADPH fluorescence decrease slope, 10 min; at 10 µM; stronger effect = lower value.
Assay [13] deals with Alpha-2C adrenergic receptor (Homo sapiens) (UniProt P18825). Nature of the assay: compounds altering alpha2C-coupled GIRK flux – cell-based, HEK293 alpha2C/GIRK1/2, thallium flux, primary screen (AID 624;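 active = fluorescence slope after compound addition differing from the mean of all screened samples at 99.7% confidence, in either direction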;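 also: slope of fluorescence ratio to pre-addition baseline per second over 15 to 24 s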). The settings on record: thallium flux BTC fluorescence, at 10 µM, actives lie on both sides.
Sequence of Alpha-2C adrenergic receptor (Homo sapiens) (P18825 whole entry, looked up): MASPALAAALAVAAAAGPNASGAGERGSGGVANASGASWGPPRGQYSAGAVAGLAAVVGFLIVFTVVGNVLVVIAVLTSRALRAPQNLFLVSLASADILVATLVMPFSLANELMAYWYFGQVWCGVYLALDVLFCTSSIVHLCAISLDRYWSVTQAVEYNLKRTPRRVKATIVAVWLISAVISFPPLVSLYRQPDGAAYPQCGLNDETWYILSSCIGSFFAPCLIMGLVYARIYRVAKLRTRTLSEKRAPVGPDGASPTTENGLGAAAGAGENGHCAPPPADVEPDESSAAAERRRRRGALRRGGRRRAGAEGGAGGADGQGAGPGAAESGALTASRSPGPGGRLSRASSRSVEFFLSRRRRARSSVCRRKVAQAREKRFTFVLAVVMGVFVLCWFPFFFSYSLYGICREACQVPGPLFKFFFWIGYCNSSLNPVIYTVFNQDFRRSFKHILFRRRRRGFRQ
Assay [14] is described as follows: loss of swimming-algae plug formation – whole organism, Chlamydomonas reinhardtii, WT vs cilia-less mutant, absorbance, 96-well, primary screen (AID 463189;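 active = inhibition at or above 50% relative to wild type and mutant plate controls; inactive = inhibition below 50%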;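 also: 0% = wild type cc124 cells in DMSO and 100% = ciliumless bld1 mutant cells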). The conditions noted are these: Chlamydomonas reinhardtii gravitaxis, OD600 absorbance, 2 days; at 10 µM; stronger effect = higher value.
A short description of assay [15]: blockers of RIG-like receptor reporter activation – cell-based, Sendai virus stimulus, luciferase, 10K MLSCN set, TLR/RLR signaling modifier project, primary screen (AID 602276;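 active = inhibition at or above 50% at 10 µM; inactive = inhibition below 50%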;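 also: firefly luciferase from ISG56 promoter only with Renilla not read in this screen; 0% = Sendai virus plus DMSO and 100% = medium plus DMSO without virus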). The conditions noted are these: HEK293 RL24 IRF3 luciferase reporter, at 10 µM, stronger effect = higher value. (A reporter such as luciferase makes a cellular process visible.)
The nature of assay [16]: TLR3 IRF3 reporter activation blockers – cell-based, poly I:C stimulus, luciferase, 10K MLSCN set, primary screen (AID 602277;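 active = inhibition of the reporter signal at or above 50%; inactive = inhibition below 50%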). The settings on record: HEK293-TLR3 RL24 IRF3 luciferase reporter, at 10 µM, stronger effect = higher value.
The target of assay [17] is Muscarinic acetylcholine receptor M4 (Homo sapiens) (UniProt P08173). Nature of the assay: M4-linked GIRK flux change, two-sided – cell-based, HEK293 M4/GIRK, thallium flux, BTC-AM, M4 allosteric agonist project, primary screen (AID 625;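 active = fluorescence slope after compound addition differing from the mean of all tested samples at 99.7% confidence, mostly higher but some lower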;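 also: thallium influx through GIRK channels coupled to M4 in HEK293 cells with BTC-AM dye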). The conditions noted are these: at 10 µM, actives lie on both sides.
Sequence of Muscarinic acetylcholine receptor M4 (Homo sapiens) (P08173 whole entry, looked up): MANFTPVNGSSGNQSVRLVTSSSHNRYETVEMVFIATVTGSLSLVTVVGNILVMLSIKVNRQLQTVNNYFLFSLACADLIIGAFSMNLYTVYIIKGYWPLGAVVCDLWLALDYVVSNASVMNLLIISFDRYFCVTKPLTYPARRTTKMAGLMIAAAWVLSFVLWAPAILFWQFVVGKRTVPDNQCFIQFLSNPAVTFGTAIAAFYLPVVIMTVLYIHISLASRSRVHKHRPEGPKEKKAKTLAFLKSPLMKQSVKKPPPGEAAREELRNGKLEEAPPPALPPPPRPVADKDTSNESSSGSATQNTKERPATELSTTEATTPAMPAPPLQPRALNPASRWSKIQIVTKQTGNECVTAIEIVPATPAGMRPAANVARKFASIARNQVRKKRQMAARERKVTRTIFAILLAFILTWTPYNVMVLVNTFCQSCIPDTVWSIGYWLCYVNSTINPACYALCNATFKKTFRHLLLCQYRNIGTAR
The nature of assay [18]: inhibitors of larval lipid processing in zebrafish, primary screen, whole organism, PED6 fluorescence, gall bladder and intestine (AID 686;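 active = a full or partial loss of lipid-probe fluorescence in the fish gall bladder, intestine or both, judged by eye; inactive = no fluorescence loss, or compound toxic to the fish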;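 also: larvae 5 to 7 days old with five fish per well; signal comes from phospholipase A2 cleavage of quenched PED6 carried via bile; overnight exposure to compound and PED6 before scoring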). The conditions noted are these: Zebrafish larvae PED6 lipid processing, fluorescence scoring; screened at 20 µM (by protocol).
The mark [19] stands for this setting: measured here: cell density z-score.
The mark [20] stands for this setting: measured here: nuclear c-Myc green intensity z-score.
The mark [21] stands for this setting: measured here: nuclear pErk red intensity z-score, stronger effect = higher value.

Sequence of Dual specificity protein phosphatase 6 (Homo sapiens) (Q16828 whole entry, looked up): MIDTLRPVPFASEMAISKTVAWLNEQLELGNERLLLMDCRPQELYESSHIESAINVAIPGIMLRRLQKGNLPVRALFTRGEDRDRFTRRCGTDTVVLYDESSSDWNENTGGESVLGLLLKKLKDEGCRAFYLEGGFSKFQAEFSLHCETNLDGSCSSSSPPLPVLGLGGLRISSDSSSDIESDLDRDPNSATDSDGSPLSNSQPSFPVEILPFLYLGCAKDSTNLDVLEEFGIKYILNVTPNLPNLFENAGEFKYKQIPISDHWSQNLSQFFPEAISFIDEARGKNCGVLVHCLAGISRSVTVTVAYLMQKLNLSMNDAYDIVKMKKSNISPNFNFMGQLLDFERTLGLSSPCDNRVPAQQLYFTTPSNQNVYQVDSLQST

Consider `COc1ccc(Cl)cc1C(=O)NNC(=S)NC(=O)/C=C/c1ccco1`, for which the normalised thallium flux (F/F0 slope) in assay [1] is 0.0165 (inactive). Besides, the normalized thallium flux in “PubChem AID 1714” is 0.0479 (active). In assay [2], the thallium flux rate (normalised fluorescence) was 0.0367 (active). Further, in assay [3], the raw Tl+ flux slope (below DMSO = inhibition, above = activation) is 0.0379 (active). Also, the thallium flux slope in assay [4] is 0.0335 (active).

Turning to `CC1CC(C)(C)n2c(O)c(N=NC(N)=S)c3cccc1c32` (stereo unspecified), the values for the normalized thallium flux (in the assay “PubChem AID 1714”; in assay [5]) were 0.0259 (active) and 0.0382 (inactive), respectively. Further, the raw Tl+ flux slope (below DMSO = inhibition, above = activation) in assay [3] is 0.0373 (active).

One may read the inhibition as the change of the read-out against control, counted positive when it falls. `Cc1oc2nc(SCCCC(=O)NCCCO)nc(N)c2c1C`: in assay [6], the cell count turned out to be 507. Besides, the inhibition in [6] is -4.5% (inactive); in assay [8], -109% (inactive); in [10] it was 3.56% (inactive); in [14], 0.255% (inactive); in assay [15], 12.9% (inactive); in [16], 12.8% (inactive). Besides, the inhibition of aggregation in [7] is 21.9% (inactive). In addition, the nuclei count turned out to be 90.5% in assay [7] and 116% in assay [8]. Further, the z-score was 0.495 in [9] (setting [19]), 0.376 in assay [9] (setting [20]) and -1.33 in assay [9] (setting [21]). Moreover, the fluorescence slope in assay [11] is -0.522 (inactive). Also, the NADPH fluorescence slope in [12] is -1.7e-05 (inactive). In addition, the slope in [13] is 0.00668 (inactive).

On to `CCCC(=O)N1c2ccccc2NC2=C(C(=O)CCC2)C1c1ccc(F)cc1` (stereo unspecified), for which the cell count in assay [6] is 593. Besides, the inhibition is -9.6% (inactive) in assay [6], -94.4% (inactive) in assay [8], 8.4% (inactive) in assay [15] and 23.4% (inactive) in assay [16]. In assay [7], the inhibition of aggregation was 3.9% (inactive). Also, the nuclei count in assay [7] is 124%; in assay [8], 123%. Moreover, the fluorescence slope in assay [11] was -0.574 (inactive). For the same compound, in [12], the NADPH fluorescence slope is -1.5e-05 (inactive). Moreover, the slope in [13] was 0.0063 (inactive). Moreover, the normalised thallium flux (F/F0 slope) in [1] is 0.0086 (inactive). Moreover, in assay [5], the normalized thallium flux was 0.0312 (inactive). In addition, the thallium flux rate (normalised fluorescence) in assay [2] was 0.0072 (inactive). Besides, in assay [3], the raw Tl+ flux slope (below DMSO = inhibition, above = activation) is 0.0212 (inactive).

As to `CCOC(=O)c1ccccc1N1C(=O)C2Sc3[nH]c(=O)sc3C(/C=C/c3ccccc3)C2C1=O` (stereo unspecified), in assay [1], the normalised thallium flux (F/F0 slope) is 0.00694 (inactive). Further, the normalized thallium flux in [5] is 0.0266 (active). Also, in assay [2], the thallium flux rate (normalised fluorescence) was 0.00732 (inactive). The raw Tl+ flux slope (below DMSO = inhibition, above = activation) in [3] was 0.00834 (active). Moreover, the thallium flux slope in assay [4] is 0.0106 (inactive).

With `CN1c2ccccc2-c2nc3ccccc3n2C1c1ccco1` (stereo unspecified), the cell count in assay [6] was 385. Besides, the inhibition in [6] was -3.7% (inactive); in assay [8], 1.9% (inactive); in assay [10], 6.04% (inactive); in [14] it was 3.48% (inactive). This compound came in with a nuclei count in assay [8] of 99.5%. Moreover, the figures for the z-score in assay [9] (setting [19]), in assay [9] (setting [20]) and in [9] (setting [21]) were 0.728, 0.674 and -0.101, respectively. For the same compound, the fluorescence slope in assay [11] was -0.315 (inactive); in assay [17] it was 0.00492 (inactive). Moreover, in assay [12], the NADPH fluorescence slope was 1.6e-05 (inactive). Moreover, the compound was called inactive in assay [18]. Also, the normalised thallium flux (F/F0 slope) in [1] was 0.00855 (inactive). For the same compound, in assay [5], the normalized thallium flux is 0.0321 (inactive). Moreover, in assay [2], the thallium flux rate (normalised fluorescence) is 0.00467 (active). Further, in assay [4], the thallium flux slope is 0.0097 (inactive).

For the compound `CC[C@@H](C)[C@@H](C(=O)N1CCN(C(=O)OC(C)(C)C)CC1)n1cc(CCC(=O)O)nn1`, the normalised thallium flux (F/F0 slope) in [1] is 0.0104 (inactive). Besides, the normalized thallium flux in assay [5] is 0.0349 (inactive). In addition, the thallium flux rate (normalised fluorescence) in assay [2] was 0.00923 (active). Moreover, the raw Tl+ flux slope (below DMSO = inhibition, above = activation) in assay [3] was 0.0234 (inactive). The thallium flux slope in [4] was 0.0111 (inactive).
